# In PubChem BioAssay:
# Calls of active or inactive are those of the source.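 How the source made its calls: active means signal rise over 3 SD above mean of control wells given weak agonist, in both repeats and first screen; inactive means the rest.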
# Tested on: TRPC4 (mouse), co-expressed with 5HT1a in HEK293
# Assay: enhancement of serotonin-evoked TRPC4 response – cell-based, second counter screen, HEK293 TRPC4/5HT1a, Fluo-4, counter-screen for TRPC4 potentiator project, confirmation (AID 434979)
# Conditions: Fluo-4 calcium flux, at 10 µM, serotonin added at its EC20 dose
row,SMILES,outcome
1,COc1ccc(CN2CCN(Cc3ccccc3F)CC2)c(OC)c1,inactive
2,C/C(N)=C(/C#N)C(=O)COC(=O)CC12CC3CC(CC(C3)C1)C2,inactive
3,CCCCC[n+]1cccc2c3ccccc3ccc21,inactive
4,COc1ccc(OC)c(Nc2cc(-c3ccccc3)nc(N)n2)c1,inactive
5,CCC1CCCCN1Cc1nc2c(c(=O)n(C)c(=O)n2C)n1Cc1ccccc1 (centres undefined),inactive
6,CCOC(=O)C1CCN(C2CCN(C(=O)c3oc4c(C)c(C)ccc4c3C)CC2)CC1,inactive
7,O=[N+]([O-])c1cccc(-c2nnc(C3CC3)o2)c1,inactive
8,CCOc1c(Cl)cc(CNCC(O)c2ccccc2)cc1OC (centres undefined),inactive
9,O=C(c1cccc(C(=O)N2CCN(c3ccccc3)CC2)c1)N1CCN(c2ccccc2)CC1,inactive
10,Cc1ccn2c(-c3csc(NCc4ccco4)n3)c(C)nc2c1,inactive
11,COc1ccc(Nc2nc(N)c3ccccc3n2)c(OC)c1,inactive
12,CCc1c(C(=O)N2CCCN(C)CC2)csc1C,inactive
13,COc1ccc(C)cc1N(C(=O)c1snc(C(N)=O)c1N)C(C(=O)NC1CCCC1)c1ccc(F)cc1 (centres undefined),inactive
14,CC(C)(c1ccccc1)c1ccc(OCCCNCCO)cc1,inactive
15,Cc1ccc(-n2nc(-c3cccs3)cc2C(=O)NCC2CCCO2)c(C)c1 (centres undefined),inactive
16,CC(C)CCN1CCN(Cc2ccsc2)CC1CCO (centres undefined),inactive
17,CN(CC1CCCN(CCc2cccc(C(F)(F)F)c2)C1)C(=O)c1cc2ccccc2o1 (centres undefined),inactive
18,Oc1ccc(CN2CCc3ccccc3C2)c2cccnc12,inactive
19,COc1ccc(C2C(C(C)=O)=C(O)C(=O)N2c2ccc(Br)cc2)cc1 (centres undefined),inactive
